# Results as given in ChEMBL document CHEMBL3988442, “University of Dundee, Small-Polar-MMV Screening Library” (2021).
# In all, about 66,000 compounds went through this assay and about 960 (1.5%) showed an effect of 50% or more. What follows is part of a selection rich in strong results, with near analogues and random picks from the rest.
# System: Trypanosoma brucei
# Experiment: Trypanosoma brucei 72 hour study
# Assay type: functional, organism-based
# Design: scale not given: in the data most compounds retested in dose-response had high values
smiles,measurement,setting,value
Cc1nn(C)c(N2CCOCC2)c1CNC1CCc2cc(F)ccc21.Cl (stereo not drawn),Percent Effect,"30.3 µM, […]",2.572%
O=C(c1ccccn1)N1CCCC(c2cc(C(F)F)n3ncnc3n2)C1 (stereo not drawn),Percent Effect,"30.3 µM, […]",-6.514%
CN(C)CCn1c2c(ccc1=O)CCN(C(=O)c1cccs1)CC2.O=C(O)C(F)(F)F,Percent Effect,"30.3 µM, […]",-37.11%
CC(C)NC(=O)CC1COC2(CCN(Cc3ccco3)CC2)C1 (stereo not drawn),Percent Effect,"30.3 µM, […]",-14.26%
Cn1ccc(C(=O)NC2CCC23CCN(Cc2ccc(F)cc2)CC3)c1.O=C(O)C(F)(F)F (stereo not drawn),Percent Effect,"30 µM, 30.03 µM",3.839%
CC(C)Nc1nc(N2CCCC2)nc2c1CN(C)CC2,Percent Effect,"30.3 µM, […]",-8.686%
CC(C)Nc1nc(N2CCCC2)nc2c1CN(C(C)C)CC2,Percent Effect,"30 µM, 30.03 µM",99.66%
CC(C)Nc1nc(N2CCOCC2)nc2c1CN(CC(=O)N(C)C)CC2,Percent Effect,"30 µM, 30.03 µM",-12.25%
CC(C)CC(=O)N1CCc2nc(N3CCOCC3)nc(NC(C)C)c2C1,Percent Effect,"30 µM, 30.03 µM",21.8%
CC(C)Nc1nc(N2CCCC2)nc2c1CCN(S(C)(=O)=O)CC2.O=C(O)C(F)(F)F.O=C(O)C(F)(F)F,Percent Effect,"30.3 µM, […]",-7.363%
CC(C)Nc1nc(N2CCCC2)nc2c1CN(S(C)(=O)=O)CC2,Percent Effect,"30.3 µM, […]",-6.542%
CCCN1CCc2nc(N3CCOCC3)nc(NC(C)C)c2C1,Percent Effect,"30.3 µM, […]",-24.43%
CC(C)CCN1CCc2nc(N3CCOCC3)nc(NC(C)C)c2C1,Percent Effect,"30.3 µM, […]",99.5%
COCCC(=O)N1CCc2nc(N3CCOCC3)nc(NC(C)C)c2C1,Percent Effect,"30.3 µM, […]",-26.7%
CCC(C)N1CCc2nc(N3CCCC3)nc(NC(C)C)c2C1 (stereo not drawn),Percent Effect,"30.3 µM, […]",80.67%
CCN1CCc2nc(N3CCOCC3)nc(NC(C)C)c2C1,Percent Effect,"30.3 µM, […]",-20.31%
CC(C)Nc1nc(N2CCCC2)nc2c1CN(c1ncc(F)cn1)CC2,Percent Effect,"30.3 µM, […]",99.94%
COc1ccc(Oc2cc(CN)ccn2)cc1,Percent Effect,"30 µM, 30.03 µM",-27.14%
O=C1N(c2ccsc2)CCC12CCCN(c1ncc(F)cn1)C2 (stereo not drawn),Percent Effect,"30.3 µM, […]",6.515%
CC(C)(C)n1ncc(NCCc2ccccc2C(F)(F)F)c(Cl)c1=O,Percent Effect,"30 µM, 30.03 µM",-22.16%
COC(C)(C)C(=O)N1CCC(c2cc(CN(C)C)n(C)n2)CC1.Cl,Percent Effect,"30.3 µM, […]",-10.49%
Cc1ccc(CN2Cc3c(cnn3C)C(COCC3CC3)C2)s1 (stereo not drawn),Percent Effect,"30 µM, 30.03 µM",38.62%
CC(C)=CCN1C(=O)[C@H]2CC[C@@H]1CN(C(=O)CCc1nc(Cl)n[nH]1)C2,Percent Effect,"30 µM, 30.03 µM",-4.584%
COC(=O)CN1CC2(CCNCC2)COc2ccccc2S1(=O)=O.O=C(O)C(F)(F)F,Percent Effect,"30 µM, 30.03 µM",-19.66%
Br.CCOc1ccc(Br)cc1C1CCCN1 (stereo not drawn),Percent Effect,"30 µM, 30.03 µM",-44.26%
CC(C)OCCCN(CC(=O)N1CCNCC1)C(=O)c1ccc(F)cc1.O=C(O)C(F)(F)F,Percent Effect,"30 µM, 30.03 µM",-6.979%
Cc1nc(CN2CCc3nc(N4CCCC4)nc(NC(C)C)c3C2)cs1,Percent Effect,"30 µM, 30.03 µM",98.38%
Cc1nc(CN2CCc3nc(NC(C)C)nc(C)c3C2)cs1,Percent Effect,"30 µM, 30.03 µM",1.176%
CC(C)Nc1nc(N2CCOCC2)nc2c1CN(Cc1ccoc1)CC2,Percent Effect,"30 µM, 30.03 µM",8.067%
CN(CCOc1ccc(Cl)cc1)Cc1ccc(S(=O)(=O)N(C)C)o1,Percent Effect,"30 µM, 30.03 µM",-22.42%
Cn1nc(-c2ccc(Cl)cc2)c(Br)c1C(=O)O,Percent Effect,"30 µM, 30.03 µM",-21.18%
Cc1cccc(CN2C(=O)CCC23CCN(C(=O)N2CCCC2)CC3)n1.O=C(O)C(F)(F)F,Percent Effect,"30.3 µM, […]",-18.36%
Cc1cc(NCc2ccc(CO)cc2)n2nc(C)cc2n1,Percent Effect,"30 µM, 30.03 µM",21.61%
Cc1cc(NCc2ccc(O)cc2)n2nc(C)cc2n1,Percent Effect,"30 µM, 30.03 µM",9.404%
Cc1cc(NCc2cccnc2)n2nc(C)cc2n1,Percent Effect,"30 µM, 30.03 µM",51.67%
COCCN1CCc2ncnc(-c3ccccc3)c2CC1.O=C(O)C(F)(F)F,Percent Effect,"30.3 µM, […]",-87.22%
NC(=O)c1cccc(OCC(=O)NS(=O)(=O)c2ccc3c(c2)CCC3)c1,Percent Effect,"30.3 µM, […]",-4.37%
CCc1ncc(CN(C)C(=O)Nc2cccnc2N2CCCC2)s1,Percent Effect,"30 µM, 30.03 µM",50.09%
CN(Cc1ccco1)C(=O)Nc1cccnc1N1CCCC1,Percent Effect,"30.3 µM, […]",18.63%
CN(Cc1ccsc1)C(=O)Nc1cccnc1N1CCCC1,Percent Effect,"30 µM, 30.03 µM",-52.54%
O=C(O)C(F)(F)F.O=C(c1cc[nH]n1)N1CCC2(CC1)CC(Oc1cccnc1)CO2 (stereo not drawn),Percent Effect,"30 µM, 30.03 µM",-3.949%
COc1ccc(Cl)cc1NCC(=O)NCCNc1ncccn1,Percent Effect,"30.3 µM, […]",-3.8%
same,Percent Effect,"10 mM, 10 mM as filed; unlikely as a test dose",-45.51%
COc1ccc(Cl)cc1NCC(=O)NCc1cccnc1OC,Percent Effect,"30.3 µM, […]",74.82%
same,Percent Effect,"10 mM, 10 mM as filed; unlikely as a test dose",-40.14%
COc1cc(CNC(=O)CNc2cc(Cl)ccc2OC)ccn1,Percent Effect,"30 µM, 30.03 µM",-27.18%
CS(=O)(=O)NCc1nnc2n1CCN(Cc1cccs1)CC2.O=C(O)C(F)(F)F,Percent Effect,"30.3 µM, […]",-150.1%
Cc1ccc(N2CCC3(CC2)COCCN(c2nccs2)C3)nn1.O=C(O)C(F)(F)F.O=C(O)C(F)(F)F,Percent Effect,"30 µM, 30.03 µM",-12.93%
CCS(=O)(=O)N1CCC2(CC1)COC(COc1cccnc1)C2.O=C(O)C(F)(F)F (stereo not drawn),Percent Effect,"30.3 µM, […]",1.349%
O=C(O)C(F)(F)F.O=C(c1ccccn1)N1CCC2(CC1)COC(COCC1CC1)C2 (stereo not drawn),Percent Effect,"30 µM, 30.03 µM",39.74%
O=C(c1ccccn1)N1CCC2(CC1)COC(COc1cccnc1)C2 (stereo not drawn),Percent Effect,"30 µM, 30.03 µM",52.19%
CCOCC1CC2(CCN(C(=O)c3ccccn3)CC2)CO1.O=C(O)C(F)(F)F (stereo not drawn),Percent Effect,"30.3 µM, […]",13.92%
Cc1ccc(C(=O)N2CCC3(CC2)COC(COc2cccnc2)C3)o1.O=C(O)C(F)(F)F (stereo not drawn),Percent Effect,"30 µM, 30.03 µM",51.84%
Cc1ccc(C(=O)N2CCC3(CC2)COC(COc2ccccn2)C3)o1.O=C(O)C(F)(F)F (stereo not drawn),Percent Effect,"30.3 µM, […]",15.32%
O=C(O)C(F)(F)F.O=C([C@H]1CCCO1)N1CCCC2(COCCN(c3ccccc3)C2)C1 (stereo partly drawn),Percent Effect,"30.3 µM, […]",-14.49%
c1ccc(C(CC2CN(Cc3c[nH]cn3)CCO2)c2ccccc2)cc1 (stereo not drawn),Percent Effect,"30.3 µM, […]",18.17%
CC(=O)N1C[C@@H](c2ccsc2)[C@@H]2CN(Cc3ccccc3C)CC[C@@H]21,Percent Effect,"30.3 µM, […]",-10.13%
CC(=O)N1CCCn2nc(CNS(=O)(=O)N3CCCCCC3)cc2C1,Percent Effect,"30 µM, 30.03 µM",-5.109%
COC(=O)NCc1cc2n(n1)CCCN(C(C)=O)C2,Percent Effect,"30 µM, 30.03 µM",54.27%
CC(=O)N1CCCn2nc(CNC(=O)N3CCCCC3)cc2C1,Percent Effect,"30 µM, 30.03 µM",-45.6%
O=C(c1cccs1)N1CCC2(C1)c1ccccc1S(=O)(=O)N2CC1CC1 (stereo not drawn),Percent Effect,"30 µM, 30.03 µM",16.77%
Cc1ccc(CC(NC(=O)CN(C)C2CC2)c2ccccn2)cc1 (stereo not drawn),Percent Effect,"30 µM, 30.03 µM",99.62%
CSCC(=O)NC(Cc1ccc(C)cc1)c1ccccn1 (stereo not drawn),Percent Effect,"30 µM, 30.03 µM",-45.46%
CCCC(=O)NC(Cc1ccc(C)cc1)c1ccccn1 (stereo not drawn),Percent Effect,"30 µM, 30.03 µM",-30.99%
O=C(O)C(F)(F)F.c1csc(CN2C[C@H](OCC3CC3)[C@H]3COC[C@H]32)n1,Percent Effect,"30.3 µM, […]",-56.8%
Cc1cc(C)n(C2CN(CC(O)c3cc(F)ccc3F)C2)n1 (stereo not drawn),Percent Effect,"30.3 µM, […]",7.425%
same,Percent Effect,"10 mM, 10 mM as filed; unlikely as a test dose",-39.98%
CCN1C(=O)CCC12CCCN(Cc1ccc(F)cc1)CC2.O=C(O)C(F)(F)F (stereo not drawn),Percent Effect,"30.3 µM, […]",-27.1%
C[C@@H]1CN(C(=O)c2ccsc2)C[C@]12CCN(c1ccsc1)C2=O,Percent Effect,"30 µM, 30.03 µM",49.54%
C[C@H]1CN(C(=O)N(C)C)C[C@@]12CCN(c1ccsc1)C2=O,Percent Effect,"30.3 µM, […]",-235.1%
C[C@@H]1CN(C(=O)NC2CC2)C[C@]12CCN(c1ccsc1)C2=O,Percent Effect,"30 µM, 30.03 µM",50.13%
Cc1ccnn1CCC(=O)N1CCCC1c1cc2cccnc2[nH]1.Cl (stereo not drawn),Percent Effect,"30.3 µM, […]",-12.68%
Cc1cccc(CN2C[C@@H]3COC[C@]3(CNC(=O)c3ccno3)C2)n1.O=C(O)C(F)(F)F.O=C(O)C(F)(F)F,Percent Effect,"30 µM, 30.03 µM",26.49%
Cc1nc(N2CCCCC2)ncc1-c1cc(O)nc(N2CCCCC2)n1,Percent Effect,"30.3 µM, […]",-25.73%
Cc1nc(N2CCCC2)ncc1-c1cc(O)nc(N2CCCC2)n1,Percent Effect,"30 µM, 30.03 µM",64.4%
Cc1nc(N2CCCC2)ncc1-c1cc(O)nc(N2CCCCC2)n1,Percent Effect,"30.3 µM, […]",-25.67%
CCOCC1CN(S(=O)(=O)N(C)C)Cc2cnn(CC)c21.O=C(O)C(F)(F)F (stereo not drawn),Percent Effect,"30 µM, 30.03 µM",-21.09%
CCOCC1CN(C(=O)c2cscn2)Cc2cnn(CC3CC3)c21 (stereo not drawn),Percent Effect,"30 µM, 30.03 µM",-19.67%
CCOCC1CN(C(=O)c2cccn2C)Cc2cnn(CC3CC3)c21.O=C(O)C(F)(F)F (stereo not drawn),Percent Effect,"30 µM, 30.03 µM",19.58%
CCOCC1CN(S(=O)(=O)N(C)C)Cc2cnn(C)c21.O=C(O)C(F)(F)F (stereo not drawn),Percent Effect,"30 µM, 30.03 µM",56.34%
CCOCC1CN(S(=O)(=O)N(C)C)Cc2cnn(CC3CC3)c21.O=C(O)C(F)(F)F (stereo not drawn),Percent Effect,"30 µM, 30.03 µM",-18.48%
CCOCC1CN(C(=O)c2cnccn2)Cc2cnn(CC3CC3)c21.O=C(O)C(F)(F)F (stereo not drawn),Percent Effect,"30 µM, 30.03 µM",61.22%
O=C(CC1CC1)N1CCN(Cc2cccnc2)c2ncccc2C1.O=C(O)C(F)(F)F.O=C(O)C(F)(F)F,Percent Effect,"30.3 µM, […]",-18.28%
C1CCC(CN2Cc3nnn(CC4CC4)c3C(COCC3CC3)C2)C1.O=C(O)C(F)(F)F (stereo not drawn),Percent Effect,"30.3 µM, […]",-7.314%
CCCS(=O)(=O)N1C[C@H]2C[C@H](C(=O)N3CCN(C)CC3)[C@@H](C1)O2.O=C(O)C(F)(F)F,Percent Effect,"30.3 µM, […]",2.556%
Cn1ccc(C(=O)NC2CCC23CCN(Cc2cnn(C)c2)CC3)c1.O=C(O)C(F)(F)F (stereo not drawn),Percent Effect,"30 µM, 30.03 µM",-26.08%
CC(C)CN(C(=O)Nc1cccnc1)C1CC1,Percent Effect,"30 µM, 30.03 µM",-2.145%
O=C(Nc1cccnc1)N(Cc1ccccc1)C1CC1,Percent Effect,"30 µM, 30.03 µM",60.16%
O=C(c1cccnc1)N(Cc1ccncc1)C1CC1,Percent Effect,"30 µM, 30.03 µM",-21.55%
Fc1ccc(CNC2CCN(CCc3ccncc3)CC2)cc1F,Percent Effect,"30 µM, 30.03 µM",6.927%
COc1ccc(CNC2CCN(CCc3ccncc3)CC2)cc1O,Percent Effect,"30 µM, 30.03 µM",21.52%
Cc1ccc(CNC2CCN(CCc3ccncc3)CC2)cc1C,Percent Effect,"30 µM, 30.03 µM",51.93%
O=C(O)C(F)(F)F.O=C1CCCN1Cc1nnc2n1CCCN(Cc1ccco1)C2,Percent Effect,"30.3 µM, […]",-37.98%
CC(C)(C)CC(=O)NCCn1nc(C2CCNC2)c2cccnc21.Cl (stereo not drawn),Percent Effect,"30.3 µM, […]",-18.41%
COCc1noc(Cn2c(=O)[nH]c3ccccc32)n1,Percent Effect,"30 µM, 30.03 µM",-41.22%
CCN1CCOCC12CCN(C(=O)Cc1cccs1)CC2.O=C(O)C(F)(F)F,Percent Effect,"30.3 µM, […]",-18.12%
CCN1CCOCC12CCN(C(=O)Cc1ccccc1)CC2.O=C(O)C(F)(F)F,Percent Effect,"30 µM, 30.03 µM",60.57%
O=C(Cc1ccccc1)N1CCC2(CC1)COCCN2CC1CC1.O=C(O)C(F)(F)F,Percent Effect,"30 µM, 30.03 µM",11.75%
